Assay results from PubChem BioAssay (NCATS).
Results filed as inconclusive are left out. Activity calls are given as the source filed them. Unless noted, calls come from the whole dose curve.

Legend:
[1] = qHTS for Inhibitors of the Functional Ribonucleoprotein Complex (vRNP) of Lassa (LASV) Arenavirus: Viability assay - alamar blue signal for LASV Primary Screen (AID 1347083; calls by dose curve; tested in HEK293 reporter line; note: nearly all actives have a fitted effect of over 80% in size; note: potency is the fitted concentration of half-maximal effect)
[2] = qHTS for Inhibitors of the Functional Ribonucleoprotein Complex (vRNP) of Lymphocytic Choriomeningitis Arenaviruses (LCMV): Viability assay - alamar blue signal for LCMV Primary Screen (AID 1347085; calls by dose curve; tested in HEK293 reporter line; note: nearly all actives have a fitted effect of over 80% in size; note: potency is the fitted concentration of half-maximal effect)
[3] = target: Nucleoprotein (Lymphocytic choriomeningitis virus (strain Armstrong)) (UniProt P09992); experiment: qHTS for Inhibitors of the Functional Ribonucleoprotein Complex (vRNP) of Lymphocytic Choriomeningitis Arenaviruses (LCMV): LCMV Primary Screen - GLuc reporter signal (AID 1347086); note: potency is the fitted concentration of half-maximal effect; nearly all actives have a fitted effect of over 70% in size
[4] = Confirmatory qHTS for VERO E6 Cytotoxicity Assay: Counterscreen for SARS-CoV-2 CPE Assay (AID 1508605); note: % is set by controls: 0 for no effect and ±100 for the full control effect; nearly all actives have a fitted effect of over 60% in size
[5] = Confirmatory qHTS for activators (rescue) of SARS-CoV-2 Cytopathic Effect (CPE) (AID 1508606); note: nearly all actives have a fitted effect of over 70% in size; note: potency is the fitted concentration of half-maximal effect
[6] = Cytotoxicity counterscreen for inhibitors of SARS-CoV-2 cell entry (AID 1645845); note: nearly all actives have a fitted effect of over 50% in size; note: potency is the fitted concentration of half-maximal effect
Procedure, shortened: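 HEK293-ACE2 cells (Expi293F stably expressing human ACE2) seeded overnight, then compound for 1 h plus 48 h at 37C. Viability as ATP content by luminescence; normalized to wells with cells and media-only wells.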

[7] = Validation screen for inhibitors of Lassa infection (AID 463096); note: potency is the fitted concentration of half-maximal effect; for activity change, negative = inhibition: % is set by controls: 0 for no effect and ±100 for the full control effect
[8] = Inducers of the Endoplasmic Reticulum Stress Response (ERSR) in human glioma: Validation (AID 504836; active = well fitted curve in the direction sought with a large enough effect; an effect the other way counts as inactive or inconclusive; note: 0% is about no effect)
Procedure, shortened: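 Stably transfected U87-MG glioma cells carrying a GRP78-based luciferase sensor; 16 h compound incubation. Luminescence end-point read 10 min after Bright-Glo addition at room temperature.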

[9] = Confirmatory qHTS to identify inhibitors of SARS-CoV-2 cell entry (AID 1645844); note: potency is the fitted concentration of half-maximal effect; nearly all actives have a fitted effect of over 45% in size
Procedure, shortened: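 HEK293-ACE2 cells were pretreated 1 h with compound, then infected with MLV-based pseudoparticles bearing C-terminally truncated Wuhan-Hu-1 spike for 48 h at 37C; luciferase luminescence normalized to spike PP and bald PP wells.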

[10] = Primary qHTS to identify inhibitors of SARS-CoV-2 cell entry (AID 1645846); settings: activity change, negative = inhibition: at 57.1 µM (top of the series) unless noted; note: nearly all actives have a fitted effect of over 45% in size; note: potency is the fitted concentration of half-maximal effect
Procedure, shortened: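 Entry measured by luciferase signal 48 h after adding SARS-CoV-2-S pseudotyped MLV particles to HEK293-ACE2 cells preincubated 1 h with compounds. Normalisation: bald particles and spike particles.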

[11] = VSVG counterscreen qHTS to identify inhibitors of SARS-CoV-2 cell entry (AID 1645847); note: potency is the fitted concentration of half-maximal effect; nearly all actives have a fitted effect of over 65% in size
Procedure, shortened: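 Luminescence read after 48 h infection at 37 C with VSV-G-pseudotyped MLV particles, following 1 h compound exposure of Expi293F cells stably expressing human ACE2; scaled between bald particle and VSV-G particle wells.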

[12] = target: Alpha-galactosidase (Coffea arabica) (UniProt Q42656); experiment: Counterscreen for Glucocerebrosidase Inhibitors: qHTS Assay for Coffee Bean alpha-Galactosidase at pH 4.5 (AID 957; active = well fitted curve in the direction sought with a large enough effect; an effect the other way counts as inactive or inconclusive;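 note: plate controls were enzyme alone for no effect and no enzyme for full effect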)
Procedure, shortened: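 Green coffee bean enzyme (2 nM final) was incubated with compounds (0.7 nM to 77 uM) and 4-methylumbelliferyl alpha-D-galactopyranoside (80 uM final) in 50 mM citric acid, 0.005% Tween-20, pH 4.5, 20 min at room temperature; AC50 from Hill fits.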

[13] = target: Alpha-galactosidase (Coffea arabica) (UniProt Q42656); experiment: Counterscreen for Glucocerebrosidase Inhibitors: qHTS Assay for Coffee Bean alpha-Galactosidase at pH 5.9 (AID 998; active = well fitted curve in the direction sought with a large enough effect; an effect the other way counts as inactive or inconclusive;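 note: plate controls were uninhibited enzyme for no effect and no-enzyme basal signal for full effect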)
Procedure, shortened: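 Green coffee bean enzyme (2 nM) with 4-methylumbelliferyl alpha-D-galactopyranoside (80 uM) in 50 mM citric acid, 0.005% Tween-20, pH 5.9, 20 min at room temperature; compounds 0.7 nM–77 uM. Stopped at pH 10, fluorescence Ex365/Em440; Hill-fit AC50.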

[14] = qHTS for differential inhibitors of proliferation of Plasmodium falciparum line 3D7 (AID 1876; active = well fitted curve in the direction sought with a large enough effect; an effect the other way counts as inactive or inconclusive; note: potency is the fitted concentration of half-maximal effect)
[15] = Nrf2 qHTS screen for inhibitors: Validation (AID 493153; active = well fitted inhibition curve with a large enough effect in the main read-out, with a control signal flat, not every such curve was filed as active; for activity change, negative = inhibition: % of control where 0% means no effect); settings: Potency: luciferase luminescence; viability change: measured here: cytotoxicity max response
Procedure, shortened: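 A549 cells carrying an ARE-driven firefly luciferase reporter, in 5% FBS OPTI-MEM, were treated with compounds in concentration-response for 18-24 h at 37°C. Viability was read by CellTiter-Fluor fluorescence, then Nrf2 activity by luciferase luminescence.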

[16] = qHTS for Inhibitors of ATXN expression: Validation (AID 588378; active = well fitted curve in the direction sought with a large enough effect; an effect the other way counts as inactive or inconclusive; note: % is set by controls: 0 for no effect and ±100 for the full control effect; nearly all actives have a fitted effect of over 75% in size)
Procedure, shortened: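 Luciferase luminescence (Bright-Glo) from an ATXN2-FFLuc HEK293 line after 24 h compound exposure at 37 °C, preceded by a CellTiter-Fluor fluorescence viability read. Serial dilutions of a reference ATXN2 inhibitor and a luciferase inhibitor served as controls.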

[17] = qHTS assay for small molecule activators of the p53 signaling pathway (AID 651743; active = well fitted activation curve with a large enough effect in the signal ratio, not every such curve was filed as active; the % refers to the signal ratio; note: potency is the fitted concentration of half-maximal effect); settings: HCT-116 p53RE-bla, beta-lactamase FRET ratio, 16 h; activation: stronger effect = higher value
Procedure, shortened: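 HCT-116 p53RE-bla, 4,000 cells/well; 5 h settle; cpd/DMSO 16 h, 37 C; LiveBLAzer B/G 2 h RT; fluorescence intensity.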

[18] = qHTS assay to identify small molecules that stimulate interleukin-8 (IL-8) secretion (AID 651758; active = well fitted activation curve with a large enough effect in the signal ratio; the % refers to the signal ratio; note: potency is the fitted concentration of half-maximal effect)
Procedure, shortened: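 THP-1 cells (2000/well) exposed to compound 16 h at 37 C; secreted IL-8 then detected by HTRF with cryptate- and XL665-labelled anti-IL-8 antibody pair after 1-3 h at room temperature.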

[19] = target: Nuclear receptor ROR-gamma (Homo sapiens) (UniProt P51449); experiment: qHTS assay for small molecule antagonists of the retinoid-related orphan receptor gamma (ROR-gamma) signaling pathway (AID 651802; active = well fitted curve in the direction sought with a large enough effect; an effect the other way counts as inactive or inconclusive; note: potency is the fitted concentration of half-maximal effect; nearly all actives have a fitted effect of over 60% in size)
Procedure, shortened: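 CHO cells carrying TET-inducible ROR-gamma and an ROR response element–luciferase reporter were exposed to compound, then induced with doxycycline. After 16hr at 37C, luminescence was read; lower signal indicates antagonism.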

[20] = target: Arylsulfatase A (Homo sapiens) (UniProt P15289); experiment: qHTS screen for enhancers of Arylsulfatase A (ASA1): LOPAC Validation Assay (AID 720538; active = well fitted curve in the direction sought with a large enough effect; an effect the other way counts as inactive or inconclusive; note: 0% is about no effect)
Procedure, shortened: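 Enhancer assay in patient-derived MLD fibroblasts carrying ASA-I179S: 48 h compound exposure at 37 C, then 14 h room-temperature pNCS turnover (0.5 mM final) in lysis buffer. Read by fluorescence at 525/598 nm after NaOH stop.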

[21] = Primary qHTS for inhibitors of SARS-S pseudo-typed particle cell entry (AID 1479145); note: % is set by controls: 0 for no effect and ±100 for the full control effect; nearly all actives have a fitted effect of over 45% in size
[22] = Primary qHTS for Huh7 cytotoxicity: counterscreen for inhibitors of MERS-S pseudotyped particle cell entry (AID 1479147); settings: outcome: dose series up to 57.1 µM unless noted
[23] = Primary qHTS for inhibitors of MERS-S pseudo-typed particle cell entry (AID 1479149); note: nearly all actives have a fitted effect of over 60% in size; for activity change, negative = inhibition: % is set by controls: 0 for no effect and ±100 for the full control effect
[24] = Primary qHTS for Vero E6 cytotoxicity: counterscreen for inhibitors of SARS-S pseudo-typed particle cell entry (AID 1479150); settings: outcome: dose series up to 57.1 µM unless noted; note: % is set by controls: 0 for no effect and ±100 for the full control effect
[25] = target: Peroxisome proliferator-activated receptor delta (Homo sapiens) (UniProt Q03181); experiment: qHTS assay for small molecule agonists of peroxisome proliferator-activated receptor delta signaling (AID 588534);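 note: 0% = DMSO basal wells and 100% = positive control agonist at 10 µM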
Procedure, shortened: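 Cell-based beta-lactamase reporter assay run in agonist mode: cells seeded and incubated 5 hrs at 37 C, compounds added and incubated 18 hrs at 37 C. CCF4 dye fluorescence read after 2 hrs at RT; EC50 and efficacy from Hill fits.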

Sequence of Alpha-galactosidase (Coffea arabica) (Q42656 whole entry, looked up): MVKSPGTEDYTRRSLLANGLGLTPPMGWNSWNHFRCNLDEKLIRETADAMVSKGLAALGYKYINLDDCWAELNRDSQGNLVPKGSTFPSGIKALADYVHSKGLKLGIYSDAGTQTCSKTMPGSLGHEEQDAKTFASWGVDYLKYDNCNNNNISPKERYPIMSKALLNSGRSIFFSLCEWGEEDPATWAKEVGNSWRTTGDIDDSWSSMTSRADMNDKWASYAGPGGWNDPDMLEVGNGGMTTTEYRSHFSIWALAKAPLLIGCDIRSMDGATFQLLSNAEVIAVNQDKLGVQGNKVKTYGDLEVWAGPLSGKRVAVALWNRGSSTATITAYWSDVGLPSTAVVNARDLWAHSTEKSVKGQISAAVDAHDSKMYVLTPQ
Sequence of Nucleoprotein (Lymphocytic choriomeningitis virus (strain Armstrong)) (P09992 whole entry, looked up): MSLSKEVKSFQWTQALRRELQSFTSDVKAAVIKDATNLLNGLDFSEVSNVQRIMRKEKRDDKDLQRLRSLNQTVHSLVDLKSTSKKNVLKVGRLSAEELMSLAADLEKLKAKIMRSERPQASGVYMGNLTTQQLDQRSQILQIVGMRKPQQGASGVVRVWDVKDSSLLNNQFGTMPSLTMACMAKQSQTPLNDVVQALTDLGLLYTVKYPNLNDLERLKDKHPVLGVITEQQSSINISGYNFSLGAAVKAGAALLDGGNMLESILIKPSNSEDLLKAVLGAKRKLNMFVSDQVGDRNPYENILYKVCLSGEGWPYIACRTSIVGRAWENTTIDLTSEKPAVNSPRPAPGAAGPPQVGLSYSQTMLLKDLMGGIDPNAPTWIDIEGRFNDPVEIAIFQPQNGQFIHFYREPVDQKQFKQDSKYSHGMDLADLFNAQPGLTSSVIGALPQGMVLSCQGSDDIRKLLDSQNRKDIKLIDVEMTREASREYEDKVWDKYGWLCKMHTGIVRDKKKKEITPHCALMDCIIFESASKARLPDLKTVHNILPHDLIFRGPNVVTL
Sequence of Peroxisome proliferator-activated receptor delta (Homo sapiens) (Q03181 whole entry, looked up): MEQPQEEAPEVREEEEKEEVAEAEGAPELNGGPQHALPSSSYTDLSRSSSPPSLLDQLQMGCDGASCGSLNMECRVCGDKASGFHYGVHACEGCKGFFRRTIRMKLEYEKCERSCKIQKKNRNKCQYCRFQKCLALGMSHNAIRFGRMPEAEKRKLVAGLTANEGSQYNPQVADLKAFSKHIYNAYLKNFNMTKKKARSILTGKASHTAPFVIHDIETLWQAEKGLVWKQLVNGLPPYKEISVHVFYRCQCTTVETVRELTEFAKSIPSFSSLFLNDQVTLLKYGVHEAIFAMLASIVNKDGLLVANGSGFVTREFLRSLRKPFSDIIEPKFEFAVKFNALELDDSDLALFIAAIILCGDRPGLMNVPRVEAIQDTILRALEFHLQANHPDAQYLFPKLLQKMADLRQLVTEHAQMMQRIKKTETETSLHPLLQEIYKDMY
Sequence of Arylsulfatase A (Homo sapiens) (P15289 whole entry, looked up): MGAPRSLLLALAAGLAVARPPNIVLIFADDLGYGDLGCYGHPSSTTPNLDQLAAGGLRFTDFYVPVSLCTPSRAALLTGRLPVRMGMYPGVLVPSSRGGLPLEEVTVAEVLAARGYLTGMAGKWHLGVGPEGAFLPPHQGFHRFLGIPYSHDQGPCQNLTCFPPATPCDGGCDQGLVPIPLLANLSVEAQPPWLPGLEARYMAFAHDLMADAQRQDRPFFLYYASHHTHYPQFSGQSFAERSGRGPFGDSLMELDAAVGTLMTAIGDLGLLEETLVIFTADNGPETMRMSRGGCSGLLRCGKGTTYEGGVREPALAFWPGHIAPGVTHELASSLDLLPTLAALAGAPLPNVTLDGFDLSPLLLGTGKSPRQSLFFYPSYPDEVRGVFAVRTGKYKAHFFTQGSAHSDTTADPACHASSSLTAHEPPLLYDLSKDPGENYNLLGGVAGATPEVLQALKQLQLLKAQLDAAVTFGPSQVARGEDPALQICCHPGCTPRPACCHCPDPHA
Sequence of Nuclear receptor ROR-gamma (Homo sapiens) (P51449 whole entry, looked up): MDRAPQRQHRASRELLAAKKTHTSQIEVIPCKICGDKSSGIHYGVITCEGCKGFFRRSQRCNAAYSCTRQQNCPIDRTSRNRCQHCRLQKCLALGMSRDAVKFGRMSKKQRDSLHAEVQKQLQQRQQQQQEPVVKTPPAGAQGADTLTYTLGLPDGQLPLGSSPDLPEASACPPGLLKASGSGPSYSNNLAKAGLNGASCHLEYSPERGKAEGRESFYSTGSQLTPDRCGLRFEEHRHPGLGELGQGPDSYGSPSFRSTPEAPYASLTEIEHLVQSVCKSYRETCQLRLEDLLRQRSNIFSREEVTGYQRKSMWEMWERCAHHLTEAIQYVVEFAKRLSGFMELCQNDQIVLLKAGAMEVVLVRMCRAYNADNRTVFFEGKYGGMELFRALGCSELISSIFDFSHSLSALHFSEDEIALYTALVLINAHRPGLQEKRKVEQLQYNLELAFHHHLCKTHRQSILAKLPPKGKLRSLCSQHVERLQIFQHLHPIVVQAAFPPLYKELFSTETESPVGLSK

SMILES: N#Cc1c(C2CCNCC2)cc(-c2c(O)cccc2OCC2CC2)nc1N
- Potency [1]: 19.3 µM (active)
- Potency [2]: 8.63 µM (active)
- Potency [3]: 5.44 µM (active)
- Potency [4]: inactive
- Potency [5]: 11.2 µM (active)
- Potency [6]: 7.94 µM (active)

SMILES: COc1cc(OC)c(C=CS(=O)(=O)Cc2ccc(OC)c(NCC(=O)O)c2)c(OC)c1
- Potency [1]: 0.217 µM (active)
- Potency [2]: 0.273 µM (active)
- Potency [3]: 0.611 µM (active)

SMILES: CCC1(O)CC2CN(CCc3c([nH]c4ccccc34)[C@@](C(=O)OC)(c3cc4c(cc3OC)N(C)C3[C@]45CCN4CC=C[C@@](CC)([C@@H](OC(C)=O)[C@]3(O)C(=O)OC)[C@H]45)C2)C1 (stereo not given in full)
- Potency [7]: 15.8 µM (active)
- outcome [8]: inactive
- Potency [1]: 0.447 µM (active)
- Potency [2]: 0.224 µM (active)
- Potency [3]: 0.708 µM (active)

SMILES: CN[C@H]1CCc2cc(OC)c(OC)c(OC)c2-c2ccc(OC)c(=O)cc21
- Potency [1]: inactive
- Potency [2]: 0.0054 µM (active)
- Potency [3]: 0.0172 µM (active)
- Potency [9]: 0.0383 µM (active)
- Potency [6]: inactive
- activity change, negative = inhibition [10]: -76.7%
- Potency [11]: 0.171 µM (active)

SMILES: O=C(O)Cn1nnc(-c2cc(N3CCC(Oc4cc(F)ccc4Br)CC3)no2)n1
- Potency [1]: 1.53 µM (active)
- Potency [2]: 1.72 µM (active)
- Potency [3]: 2.73 µM (active)
- Potency [6]: 3.55 µM (active)
- activity change, negative = inhibition [10]: -56.8%

SMILES: Cn1cc(C=CC(=O)c2cccc(F)c2)cc1C=CC(=O)NO
- Potency [1]: 17.2 µM (active)
- Potency [2]: 17.2 µM (active)
- Potency [3]: 13.7 µM (active)

SMILES: COc1ccc2c(c1OC)C(=O)OC2[C@H]1c2c(cc3c(c2OC)OCO3)CCN1C (stereo not given in full)
- outcome [12]: inactive
- outcome [13]: inactive
- Potency [1]: 1.53 µM (active)
- Potency [2]: 1.53 µM (active)
- Potency [3]: 1.37 µM (active)
- Potency [6]: inactive

SMILES: CCOc1cc2ncc(C#N)c(Nc3ccc(OCc4ccccn4)c(Cl)c3)c2cc1NC(=O)C=CCN(C)C
- Potency [1]: 1.37 µM (active)
- Potency [2]: 0.769 µM (active)
- Potency [3]: 1.53 µM (active)

SMILES: O=C(C=CC#Cc1cccc(NS(=O)(=O)c2ccccc2)c1)NO
- Potency [1]: 13.7 µM (active)
- Potency [2]: 6.85 µM (active)
- Potency [3]: 12.2 µM (active)

SMILES: COc1cc(Nc2nc3ccccc3nc2NS(=O)(=O)c2ccc(NC(=O)c3ccc(C)c(OC)c3)cc2)cc(OC)c1
- Potency [1]: 21.7 µM (active)
- Potency [2]: 13.7 µM (active)
- Potency [3]: 27.3 µM (active)
- Potency [4]: inactive
- Potency [5]: inactive
- Potency [6]: inactive
- Potency [10]: inactive

SMILES: CN(C)c1ccc(C(=O)NCCCCCCC(=O)NO)cc1
- Potency [1]: 4.85 µM (active)
- Potency [2]: 1.53 µM (active)
- Potency [10]: inactive

SMILES: Cc1cc(C(C)Nc2ccccc2)c2nc(N3CCOCC3)cc(=O)n2c1 (stereo not given)
- Potency [1]: 1.93 µM (active)
- Potency [2]: 0.544 µM (active)
- Potency [6]: inactive

SMILES: Cc1cc(C(=O)NOCCO)c(Nc2ccc(I)cc2F)n(C)c1=O
- Potency [1]: 6.85 µM (active)
- Potency [2]: 0.863 µM (active)
- Potency [6]: inactive
- activity change, negative = inhibition [10]: -17.4%

SMILES: CN[C@@H](C)C(=O)N[C@H]1CN(C(=O)CC(C)C)CC[C@H]2CC[C@@H](C(=O)NC(c3ccccc3)c3ccccc3)N2C1=O
- Potency [1]: 3.43 µM (active)
- Potency [2]: 12.2 µM (active)
- Potency [6]: inactive
- activity change, negative = inhibition [10]: 1.03%

SMILES: CCN(CC)Cc1ccc2cc(COC(=O)Nc3ccc(C(=O)NO)cc3)ccc2c1
- Potency [1]: 15.3 µM (active)
- Potency [2]: 6.85 µM (active)
- Potency [6]: 10 µM (active)

SMILES: COc1cc2ncnc(Nc3cc(Br)c(O)c(Br)c3)c2cc1OC
- Potency [1]: 0.611 µM (active)
- Potency [2]: 0.0544 µM (active)
- Potency [6]: inactive
- activity change, negative = inhibition [10]: -28.4%

SMILES: NC(=O)c1ncn([C@@H]2O[C@H](CO)[C@@H](O)[C@H]2O)n1
- outcome [12]: inactive
- outcome [13]: inactive
- Potency [14]: 8.91 µM (active)
- Potency [7]: inactive
- Potency [15]: inactive
- viability change [15]: 7.17%
- outcome [8]: inactive
- Potency [16]: inactive
- Potency [17]: 31.6 µM (active)
- Potency [18]: 66.8 µM (active)
- Potency [19]: 18.8 µM (active)
- Potency [20]: inactive
- Potency [1]: inactive
- Potency [2]: inactive
- Potency [21]: inactive
- outcome [22]: inactive
- Potency [23]: inactive
- outcome [24]: inactive
- Potency [6]: inactive
- activity change, negative = inhibition [10]: -11.7%

SMILES: CCN1CCCC1=O
- Potency [1]: inactive
- Potency [2]: inactive
- Potency [21]: inactive
- outcome [22]: inactive
- Potency [23]: inactive
- outcome [24]: inactive
- Potency [6]: inactive
- Potency [10]: inactive

SMILES: NC(N)=NC(N)=NCCc1ccccc1
- Potency [25]: inactive
- Potency [1]: inactive
- Potency [2]: inactive
- Potency [6]: inactive
- activity change, negative = inhibition [10]: -16.7%

SMILES: CN(C)CCN1C(=O)c2cccc3cc(N)cc(c23)C1=O
- Potency [1]: 7.69 µM (active)
- Potency [2]: 6.85 µM (active)
- Potency [10]: 7.08 µM (active)
